7 molecules from ChEMBL document CHEMBL1961873, “Compounds: GSK PKIS; Assays: Nanosyn kinase panel” (2012) can be followed below.

SMILES strings stand for the structures.

Assay [1] deals with Calcium/calmodulin-dependent protein kinase type II subunit alpha (Homo sapiens) (UniProt Q9UQM7). The note with it: at 1 µM.
In assay [2] the target is Calcium/calmodulin-dependent protein kinase type II subunit delta (Homo sapiens) (UniProt Q13557). As to conditions: at 0.1 µM.
Assay [3] shares this target. As to conditions: at 1 µM.
For assay [4], the target named is T1, Calcium/calmodulin-dependent protein kinase type IV (Homo sapiens) (UniProt Q16566).
T1 sequence (whole entry): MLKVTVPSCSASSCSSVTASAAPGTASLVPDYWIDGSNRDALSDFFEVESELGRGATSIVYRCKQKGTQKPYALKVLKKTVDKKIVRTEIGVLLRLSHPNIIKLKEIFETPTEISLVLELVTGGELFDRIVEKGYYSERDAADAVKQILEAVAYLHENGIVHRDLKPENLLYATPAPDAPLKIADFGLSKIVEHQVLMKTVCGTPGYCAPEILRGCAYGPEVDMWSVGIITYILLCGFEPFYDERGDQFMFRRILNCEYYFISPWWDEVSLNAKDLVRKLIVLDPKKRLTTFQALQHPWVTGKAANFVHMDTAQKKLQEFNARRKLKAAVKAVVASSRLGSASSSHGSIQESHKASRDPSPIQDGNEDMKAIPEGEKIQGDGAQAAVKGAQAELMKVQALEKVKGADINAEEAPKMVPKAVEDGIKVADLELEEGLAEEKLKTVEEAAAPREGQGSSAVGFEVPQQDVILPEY
As to conditions: at 0.1 µM.

Assay [5] concerns the target T1, Calcium/calmodulin-dependent protein kinase type IV (Homo sapiens). The note with it: at 1 µM.
Assay [6] has as its target T2, Serine/threonine-protein kinase Chk1 (Homo sapiens) (UniProt O14757).
T2 sequence (whole entry): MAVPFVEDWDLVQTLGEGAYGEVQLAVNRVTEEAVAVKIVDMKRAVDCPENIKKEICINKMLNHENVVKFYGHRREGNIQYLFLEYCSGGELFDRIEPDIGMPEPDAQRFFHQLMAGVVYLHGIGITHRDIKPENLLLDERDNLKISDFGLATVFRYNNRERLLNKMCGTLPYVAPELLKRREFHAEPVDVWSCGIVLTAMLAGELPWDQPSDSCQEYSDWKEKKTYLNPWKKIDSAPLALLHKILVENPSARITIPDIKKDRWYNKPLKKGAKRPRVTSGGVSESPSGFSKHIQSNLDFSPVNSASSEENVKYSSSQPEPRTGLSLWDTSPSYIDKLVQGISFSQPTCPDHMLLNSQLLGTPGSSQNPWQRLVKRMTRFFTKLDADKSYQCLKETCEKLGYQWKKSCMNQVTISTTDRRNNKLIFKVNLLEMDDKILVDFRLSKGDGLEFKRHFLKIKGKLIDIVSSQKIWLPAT
The note with it: at 0.1 µM.

In assay [7] the target is T2, Serine/threonine-protein kinase Chk1 (Homo sapiens). As to conditions: at 1 µM.
The target in assay [8] is Serine/threonine-protein kinase Chk2 (Homo sapiens) (UniProt O96017). The note with it: at 0.1 µM.
Chain of Serine/threonine-protein kinase Chk2 (Homo sapiens) (O96017 whole entry): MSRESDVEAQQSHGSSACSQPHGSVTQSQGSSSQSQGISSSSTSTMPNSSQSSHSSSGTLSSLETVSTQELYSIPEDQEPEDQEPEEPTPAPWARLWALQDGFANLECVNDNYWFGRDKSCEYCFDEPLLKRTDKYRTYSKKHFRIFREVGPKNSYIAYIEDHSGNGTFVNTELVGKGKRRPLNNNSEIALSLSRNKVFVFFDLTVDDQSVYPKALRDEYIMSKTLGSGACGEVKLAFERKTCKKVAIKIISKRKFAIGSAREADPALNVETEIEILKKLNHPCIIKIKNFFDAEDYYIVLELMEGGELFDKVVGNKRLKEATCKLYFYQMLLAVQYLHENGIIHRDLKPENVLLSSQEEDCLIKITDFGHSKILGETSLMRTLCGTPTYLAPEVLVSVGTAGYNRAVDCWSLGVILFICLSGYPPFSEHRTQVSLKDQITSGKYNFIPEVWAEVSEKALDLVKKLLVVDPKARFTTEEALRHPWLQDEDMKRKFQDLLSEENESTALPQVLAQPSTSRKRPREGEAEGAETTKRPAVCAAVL
The target is the same in assay [9]. The note with it: at 1 µM.
For assay [10], the target named is Death-associated protein kinase 1 (Homo sapiens) (UniProt P53355). The note with it: at 0.1 µM.
Chain of Death-associated protein kinase 1 (Homo sapiens) (P53355 whole entry, looked up): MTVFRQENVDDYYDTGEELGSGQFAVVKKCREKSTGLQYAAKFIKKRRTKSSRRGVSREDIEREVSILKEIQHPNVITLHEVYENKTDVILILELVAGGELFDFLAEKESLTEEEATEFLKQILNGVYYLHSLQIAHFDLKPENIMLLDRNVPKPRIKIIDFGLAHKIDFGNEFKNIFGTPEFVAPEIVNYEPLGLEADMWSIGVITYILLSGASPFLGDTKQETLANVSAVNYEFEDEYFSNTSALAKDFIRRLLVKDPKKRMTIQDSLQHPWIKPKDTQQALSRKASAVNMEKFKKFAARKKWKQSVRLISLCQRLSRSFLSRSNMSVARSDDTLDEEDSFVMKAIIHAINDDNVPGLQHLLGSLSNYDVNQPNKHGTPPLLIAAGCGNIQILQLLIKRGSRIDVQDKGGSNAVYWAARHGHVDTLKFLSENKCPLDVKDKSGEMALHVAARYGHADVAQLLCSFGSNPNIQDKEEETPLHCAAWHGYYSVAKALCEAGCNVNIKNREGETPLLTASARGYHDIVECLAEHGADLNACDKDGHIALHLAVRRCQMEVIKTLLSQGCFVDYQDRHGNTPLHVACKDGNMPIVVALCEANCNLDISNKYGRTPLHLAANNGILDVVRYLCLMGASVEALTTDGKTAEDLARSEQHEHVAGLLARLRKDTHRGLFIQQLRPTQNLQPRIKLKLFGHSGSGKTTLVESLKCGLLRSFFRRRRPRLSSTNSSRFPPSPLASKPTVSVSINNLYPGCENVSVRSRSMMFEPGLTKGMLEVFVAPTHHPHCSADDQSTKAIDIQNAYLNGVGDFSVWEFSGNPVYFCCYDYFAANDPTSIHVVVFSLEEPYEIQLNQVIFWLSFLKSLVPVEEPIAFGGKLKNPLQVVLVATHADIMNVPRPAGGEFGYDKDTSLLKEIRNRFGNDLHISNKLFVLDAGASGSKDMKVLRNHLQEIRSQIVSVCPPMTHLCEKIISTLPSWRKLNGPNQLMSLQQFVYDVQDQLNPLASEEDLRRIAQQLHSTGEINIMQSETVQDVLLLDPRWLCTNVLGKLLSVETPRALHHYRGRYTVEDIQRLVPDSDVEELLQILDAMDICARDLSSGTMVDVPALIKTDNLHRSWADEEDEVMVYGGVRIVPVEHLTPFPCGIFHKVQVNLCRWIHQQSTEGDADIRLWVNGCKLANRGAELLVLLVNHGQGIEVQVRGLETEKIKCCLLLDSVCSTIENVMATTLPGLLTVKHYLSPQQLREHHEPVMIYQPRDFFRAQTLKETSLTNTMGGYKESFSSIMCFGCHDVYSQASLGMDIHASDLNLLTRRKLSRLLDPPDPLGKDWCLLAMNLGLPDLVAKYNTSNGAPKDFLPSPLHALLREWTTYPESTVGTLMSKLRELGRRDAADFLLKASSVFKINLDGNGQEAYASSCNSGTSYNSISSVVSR
Assay [11] shares this target. The note with it: at 1 µM.
The target of assay [12] is T3, Serine/threonine-protein kinase DCLK2 (Homo sapiens) (UniProt Q8N568).
T3 sequence (whole entry): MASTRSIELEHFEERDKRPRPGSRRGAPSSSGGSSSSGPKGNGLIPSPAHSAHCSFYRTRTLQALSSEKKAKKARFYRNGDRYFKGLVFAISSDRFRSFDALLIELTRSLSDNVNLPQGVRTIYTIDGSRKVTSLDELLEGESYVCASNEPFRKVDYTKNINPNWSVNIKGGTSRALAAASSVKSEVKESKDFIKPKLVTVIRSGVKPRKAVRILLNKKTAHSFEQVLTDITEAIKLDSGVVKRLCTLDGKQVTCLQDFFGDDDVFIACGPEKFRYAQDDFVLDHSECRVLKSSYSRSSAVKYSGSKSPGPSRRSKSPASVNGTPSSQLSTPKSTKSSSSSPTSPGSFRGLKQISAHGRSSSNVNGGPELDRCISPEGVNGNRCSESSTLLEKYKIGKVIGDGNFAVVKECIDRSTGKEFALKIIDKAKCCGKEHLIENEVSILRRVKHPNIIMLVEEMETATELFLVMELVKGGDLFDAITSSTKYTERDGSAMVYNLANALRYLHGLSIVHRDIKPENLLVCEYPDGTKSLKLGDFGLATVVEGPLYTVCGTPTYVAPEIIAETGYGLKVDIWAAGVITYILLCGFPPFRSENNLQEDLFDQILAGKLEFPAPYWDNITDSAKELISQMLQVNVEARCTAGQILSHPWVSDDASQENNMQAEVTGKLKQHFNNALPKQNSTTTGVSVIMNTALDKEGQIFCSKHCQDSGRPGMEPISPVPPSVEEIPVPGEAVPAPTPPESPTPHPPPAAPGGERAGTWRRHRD
As to conditions: at 0.1 µM.

For assay [13], the target named is T3, Serine/threonine-protein kinase DCLK2 (Homo sapiens). The note with it: at 1 µM.
In assay [14] the target is MAP kinase-activated protein kinase 2 (Homo sapiens) (UniProt P49137). As to conditions: at 0.1 µM.
Chain of MAP kinase-activated protein kinase 2 (Homo sapiens) (P49137 whole entry, looked up): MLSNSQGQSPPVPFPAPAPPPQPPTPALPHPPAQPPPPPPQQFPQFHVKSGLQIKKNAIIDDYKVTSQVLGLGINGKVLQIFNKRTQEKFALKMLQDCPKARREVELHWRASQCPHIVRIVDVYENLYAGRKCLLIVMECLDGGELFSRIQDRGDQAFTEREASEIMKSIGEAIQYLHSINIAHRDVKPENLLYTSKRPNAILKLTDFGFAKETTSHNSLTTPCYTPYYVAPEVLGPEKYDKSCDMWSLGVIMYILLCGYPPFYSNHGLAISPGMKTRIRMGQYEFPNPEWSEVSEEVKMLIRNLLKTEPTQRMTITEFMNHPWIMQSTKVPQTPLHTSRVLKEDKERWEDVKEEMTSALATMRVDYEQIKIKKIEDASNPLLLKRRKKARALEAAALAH
For assay [15] the target is unchanged. As to conditions: at 1 µM.
The target of assay [16] is MAP kinase-activated protein kinase 3 (Homo sapiens) (UniProt Q16644). The note with it: at 0.1 µM.
Chain of MAP kinase-activated protein kinase 3 (Homo sapiens) (Q16644 whole entry, looked up): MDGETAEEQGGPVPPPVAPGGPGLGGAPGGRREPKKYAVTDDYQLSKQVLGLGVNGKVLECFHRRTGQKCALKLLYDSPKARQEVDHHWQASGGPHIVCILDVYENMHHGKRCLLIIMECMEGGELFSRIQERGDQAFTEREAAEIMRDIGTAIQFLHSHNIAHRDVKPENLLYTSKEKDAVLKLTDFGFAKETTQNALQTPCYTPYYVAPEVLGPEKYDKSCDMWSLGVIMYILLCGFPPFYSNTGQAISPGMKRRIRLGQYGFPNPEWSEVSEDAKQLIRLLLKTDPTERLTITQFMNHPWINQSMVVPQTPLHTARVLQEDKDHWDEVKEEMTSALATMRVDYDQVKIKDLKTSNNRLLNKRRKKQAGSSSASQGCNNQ
Assay [17] has the same target. The note with it: at 1 µM.
The target of assay [18] is Serine/threonine-protein kinase MARK1 (Homo sapiens) (UniProt Q9P0L2). As to conditions: at 0.1 µM.
Chain of Serine/threonine-protein kinase MARK1 (Homo sapiens) (Q9P0L2 whole entry, looked up): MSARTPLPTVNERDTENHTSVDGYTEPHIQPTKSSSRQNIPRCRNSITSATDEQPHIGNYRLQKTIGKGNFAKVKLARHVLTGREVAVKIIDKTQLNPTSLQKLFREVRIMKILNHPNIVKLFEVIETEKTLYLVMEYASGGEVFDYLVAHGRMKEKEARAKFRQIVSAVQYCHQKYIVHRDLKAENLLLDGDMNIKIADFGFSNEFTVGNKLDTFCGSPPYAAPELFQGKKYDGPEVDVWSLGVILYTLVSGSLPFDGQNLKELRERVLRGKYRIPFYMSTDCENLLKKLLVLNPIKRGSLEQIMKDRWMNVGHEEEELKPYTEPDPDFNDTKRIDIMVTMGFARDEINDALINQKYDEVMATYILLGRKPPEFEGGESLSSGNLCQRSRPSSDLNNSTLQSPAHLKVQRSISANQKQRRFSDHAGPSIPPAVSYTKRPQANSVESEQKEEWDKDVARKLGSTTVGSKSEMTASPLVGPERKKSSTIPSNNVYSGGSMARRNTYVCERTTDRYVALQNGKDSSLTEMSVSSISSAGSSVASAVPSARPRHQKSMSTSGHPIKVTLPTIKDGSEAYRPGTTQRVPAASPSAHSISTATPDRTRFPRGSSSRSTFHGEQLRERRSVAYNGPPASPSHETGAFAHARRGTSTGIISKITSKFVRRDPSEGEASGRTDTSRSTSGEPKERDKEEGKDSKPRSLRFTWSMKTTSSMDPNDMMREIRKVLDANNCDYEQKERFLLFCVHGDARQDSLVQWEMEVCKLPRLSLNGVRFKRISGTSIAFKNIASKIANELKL
The target is the same in assay [19]. The note with it: at 1 µM.
In assay [20] the target is MAP/microtubule affinity-regulating kinase 3 (Homo sapiens) (UniProt P27448). The note with it: at 0.1 µM.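 Also: mean percent inhibition of MARK3 kinase activity, measured within the GSK PKIS screening panel.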
Chain of MAP/microtubule affinity-regulating kinase 3 (Homo sapiens) (P27448 whole entry, looked up): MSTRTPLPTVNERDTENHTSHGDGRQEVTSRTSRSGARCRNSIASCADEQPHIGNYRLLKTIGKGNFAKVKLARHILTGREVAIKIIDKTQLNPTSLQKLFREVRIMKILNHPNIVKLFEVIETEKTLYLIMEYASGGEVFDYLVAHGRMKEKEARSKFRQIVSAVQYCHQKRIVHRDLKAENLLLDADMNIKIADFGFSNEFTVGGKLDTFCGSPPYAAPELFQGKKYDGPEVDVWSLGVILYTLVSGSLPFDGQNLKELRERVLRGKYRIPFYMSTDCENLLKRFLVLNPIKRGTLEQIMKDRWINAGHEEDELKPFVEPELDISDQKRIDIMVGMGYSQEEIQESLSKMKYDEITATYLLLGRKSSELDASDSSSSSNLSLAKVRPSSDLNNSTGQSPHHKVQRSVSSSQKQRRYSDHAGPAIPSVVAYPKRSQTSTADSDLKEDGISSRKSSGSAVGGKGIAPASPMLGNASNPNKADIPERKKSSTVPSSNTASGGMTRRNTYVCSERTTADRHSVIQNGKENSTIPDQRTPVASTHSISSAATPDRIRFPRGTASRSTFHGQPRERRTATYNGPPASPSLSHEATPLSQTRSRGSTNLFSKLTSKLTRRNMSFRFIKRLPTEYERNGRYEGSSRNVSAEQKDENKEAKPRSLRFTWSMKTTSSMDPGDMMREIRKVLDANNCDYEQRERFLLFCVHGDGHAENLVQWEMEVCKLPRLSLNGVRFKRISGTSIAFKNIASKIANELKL

Chain of Calcium/calmodulin-dependent protein kinase type II subunit alpha (Homo sapiens) (Q9UQM7 whole entry): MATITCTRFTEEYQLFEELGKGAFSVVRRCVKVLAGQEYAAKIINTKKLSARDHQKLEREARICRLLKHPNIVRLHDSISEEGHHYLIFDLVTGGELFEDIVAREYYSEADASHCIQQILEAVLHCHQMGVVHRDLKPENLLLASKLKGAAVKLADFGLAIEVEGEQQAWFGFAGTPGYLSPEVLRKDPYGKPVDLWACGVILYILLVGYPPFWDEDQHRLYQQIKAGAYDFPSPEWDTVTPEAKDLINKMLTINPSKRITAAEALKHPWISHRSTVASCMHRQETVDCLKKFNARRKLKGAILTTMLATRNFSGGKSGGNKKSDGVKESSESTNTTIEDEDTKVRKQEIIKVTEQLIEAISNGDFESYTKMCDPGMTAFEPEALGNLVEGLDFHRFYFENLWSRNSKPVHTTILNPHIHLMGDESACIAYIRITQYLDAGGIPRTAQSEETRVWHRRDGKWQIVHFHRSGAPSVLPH

In the case of `O=C1Nc2ccccc2/C1=C/Nc1ccc2[nH]c(=O)[nH]c2c1`, the inhibition is 6.6% in assay [1]; 4.2% in assay [2]; 14.1% in assay [3]; -1.23% in [4]; -1.4% in assay [5]; 0.84% in assay [6]. Further, the inhibition in assay [7] was found to be 15.7%; in assay [8], 5.95%; in [9], 23.3%; in assay [10] it was 1.92%; in assay [11], 2.63%; in [12], 0.75%. Besides, the inhibition was -0.33% in [13]; 2.44% in assay [14]; 2.97% in [15]; 6.76% in assay [16]; 8.08% in assay [17]; 6.25% in assay [18]. Also, the figures for the inhibition in [19] and in [20] were 32.5% and 2.47%, respectively.
As to `NS(=O)(=O)c1ccc(N/N=C2\C(=O)Nc3ccc(Cl)cc32)cc1`, the inhibition was 4.05% in assay [1]; 2.98% in assay [2]; 4.81% in [3]; -0.73% in assay [4]; -3.41% in [5]; -3.35% in assay [6]. In addition, the inhibition was -2.04% in assay [7]; -2.37% in [8]; 0.53% in assay [9]; -4% in assay [10]; -3.71% in [11]; 0.73% in [12]. Also, the inhibition in assay [13] is 1%; in assay [14], -0.88%; in assay [15], -0.73%; in assay [16] it was -2.03%; in [17], -2.76%; in [18] it was 3.26%. For the same molecule, the results for the inhibition in assay [19] and in [20] were 11.4% and 4.4%, respectively.
Regarding `Cc1cc(O)cc(C)c1/C=C/c1cncc(C(=O)N(C)C)c1`, the inhibition in assay [1] came out at 3.57%; in [2] it was 3.56%; in [3] it was 4.04%; in assay [4] it was 2.13%; in assay [5], 0.97%; in assay [6], 5.84%. In addition, the inhibition in assay [7] is 2.96%; in assay [8], -0.15%; in assay [9] it was 0.11%; in assay [10], 3.93%; in [11] it was 5.28%; in assay [12] it was 3.47%. In addition, the inhibition in assay [13] is 0.19%; in assay [14], 0.52%; in assay [15] it was 0.82%; in assay [16] it was 0.87%; in [17], 1.23%; in assay [18], 1.15%. Moreover, the inhibition in assay [19] was 1.29%; in assay [20] it was 2.67%.
With `Oc1cccc(-c2nc(-c3ccccc3)[nH]c2-c2ccncc2)c1`, the inhibition in assay [1] turned out to be 3.17%; in [2] it was 3.67%; in [3] it was 3.45%; in assay [4], 2.26%; in assay [5], 0.29%; in assay [6] it was 7.47%. The inhibition in [7] is 6.28%; in assay [8], 0.91%; in assay [9], 1.68%; in assay [10] it was 5.76%; in assay [11], 6.12%; in [12] it was 2.33%. Moreover, the inhibition in assay [13] stood at 0.39%; in assay [14] it was 1.62%; in assay [15], 1.79%; in assay [16] it was 11.7%; in assay [17], 25.4%; in assay [18], 1.58%. Further, the inhibition in assay [19] was determined as 4.27%; in assay [20], 3.78%.
In the case of `CC(C)c1ccc2c(c1)NC(=O)/C2=N/Nc1ccc(S(N)(=O)=O)cc1`, the inhibition in [1] was 0.01%; in [2], -0.56%; in assay [3] it was 0.81%; in assay [4] it was -0.87%; in [5] it was 0.54%; in assay [6], -7.82%. The inhibition in assay [7] is 0.1%; in assay [8], 0.32%; in assay [9], 0.01%; in assay [10], -0.88%; in assay [11], -1.66%; in assay [12], -1.85%. In addition, the inhibition in assay [13] was -0.66%; in [14], -1.01%; in assay [15], -0.9%; in [16] it was -0.68%; in [17], -1.45%; in assay [18], -0.84%. Also, the inhibition was 0.9% in assay [19] and -3.67% in assay [20].
As to `Cc1ccc(NC(=O)CC2CC2)cc1-c1ccc(C(=O)NCC2CC2)cc1`, the inhibition is 2.95% in [1]; 2.84% in [2]; 3.34% in assay [3]; -0.3% in assay [4]; -0.84% in assay [5]; 7.49% in assay [6]. The inhibition is 10.9% in assay [7]; 6.96% in [8]; 7.62% in assay [9]; 11.5% in assay [10]; 12.4% in [11]; 1.13% in assay [12]. Further, the inhibition in assay [13] turned out to be 0.51%; in [14], 4.17%; in [15], 4.27%; in assay [16], 18.4%; in [17], 33.5%; in [18] it was 2.05%. For the same molecule, the inhibition in [19] turned out to be 2.04%; in assay [20], 2.42%.
As to `CCn1c(-c2nonc2N)nc2c(C#CC(C)(C)O)nc(OCCNC)cc21`, the inhibition in assay [1] is 3.51%; in [2], 3.94%; in assay [3], 7.7%; in assay [4], -0.53%; in assay [5], 2.52%; in assay [6], -0.01%. Besides, the inhibition was 1.87% in assay [7]; 3.74% in [8]; 6.21% in [9]; 1.77% in [10]; -0.74% in assay [11]; -0.8% in assay [12]. Further, the inhibition is -0.85% in [13]; 1.85% in assay [14]; 2.88% in assay [15]; 2.43% in [16]; 3.56% in assay [17]; 1.55% in [18]. Also, the results for the inhibition in [19] and in assay [20] were 10.3% and 0.62%, respectively.
